In PubChem BioAssay (NCATS):
Active and inactive are the calls of the source. Calls follow the shape of the dose curve; as a rule, active = well fitted curve in the direction sought with a large enough effect; inconclusive = small, poorly fitted or top-dose-only effect, or effect the other way, or another doubt; inactive = no such curve, though single readings can be large or run the other way.

Experiment: Inducers of the Endoplasmic Reticulum Stress Response (ERSR) in human glioma: Validation (AID 504836); also: 0% is about no effect
Conditions: human glioma cells, ER stress response reporter; series mostly up to 38.3 µM; activation: at the top concentration
In short: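 ERSR induction read as luciferase luminescence (Bright-Glo, 10 min at room temperature) in stably transfected human U87-MG glioma cells exposed to compounds for 16 h, using GRP78 as sensor.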

Compound | activation
CN(C(=O)CCCOc1ccc2[nH]c(=O)ccc2c1)C1CCCCC1 | 7.38% (inactive)
CC1=C(C)C(=O)C(CCCCC#CCCCC#CCO)=C(C)C1=O | 0.948% (inactive)
CN(C)CCCN1c2ccccc2Sc2ccc(C(F)(F)F)cc21 | -0.601% (inactive)
C#CCN(C)Cc1ccccc1 | -4.31% (inactive)
COCCOC(=O)C1=C(C)NC(C)=C(C(=O)OC/C=C/c2ccccc2)C1c1cccc([N+](=O)[O-])c1 (centres undefined) | -1.87% (inactive)
O=C(c1ccc(F)cc1)C1CCN(CCn2c(=O)[nH]c3ccccc3c2=O)CC1 | -3.57% (inactive)
Cc1nc2sccn2c(=O)c1CCN1CCC(=C(c2ccc(F)cc2)c2ccc(F)cc2)CC1 | -1.34% (inactive)
NS(=O)(=O)c1cc2c(cc1Cl)NC(C1CC3C=CC1C3)NS2(=O)=O (centres undefined) | -0.421% (inactive)
Cc1ccc(N(CC2=NCCN2)c2cccc(O)c2)cc1 | 0.0677% (inactive)
Clc1ccccc1C(c1ccccc1)(c1ccccc1)n1ccnc1 | -3.54% (inactive)
CN1C[C@H](C(=O)N[C@]2(C)O[C@@]3(O)[C@@H]4CCCN4C(=O)[C@H](Cc4ccccc4)N3C2=O)C[C@@H]2c3cccc4[nH]cc(c34)C[C@H]21 | -1.43% (inactive)
CC[C@H]1CN2CCc3cc(OC)c(OC)cc3[C@@H]2C[C@@H]1C[C@H]1NCCc2cc(OC)c(OC)cc21 | -7.34% (inactive)
COc1ccc(CN(CCN(C)C)c2ccccn2)cc1 | -1.74% (inactive)
Oc1ccc(/C=C/c2cc(O)cc(O)c2)cc1 | -11.8% (inactive)
Cc1ccc(=O)n(-c2ccccc2)c1 | -1.97% (inactive)
NC(N)=NCCC[C@H](N)C(=O)O | -4.29% (inactive)
C[C@]12CC[C@@H]3c4ccc(O)cc4CC[C@H]3[C@@H]1CCC2=O | 3.36% (inactive)
COc1cc(C(=O)OCCCN2CCCN(CCCOC(=O)c3cc(OC)c(OC)c(OC)c3)CC2)cc(OC)c1OC | 6.01% (inactive)
COc1ccccc1N1CCN(CCCNc2cc(=O)n(C)c(=O)n2C)CC1 | -4.61% (inactive)
CN(C)C(=O)Oc1cccc([N+](C)(C)C)c1 | 0.849% (inactive)
C(=C\c1ccccc1)/CN1CCN(C(c2ccccc2)c2ccccc2)CC1 | -3.33% (inactive)
NC1=NCC2c3ccccc3Cc3ccccc3N12 (centres undefined) | -2.63% (inactive)
CC(C)COCC(CN(Cc1ccccc1)c1ccccc1)N1CCCC1 (centres undefined) | -2.72% (inactive)
Nc1c2c(nc3ccccc13)CCCC2 | -3.14% (inactive)
CNCCC(Oc1ccccc1OC)c1ccccc1 (centres undefined) | -2.3% (inactive)
CN1Cc2c(N)cccc2C(c2ccccc2)C1 (centres undefined) | -6.09% (inactive)
CN1CCC(=C2c3ccccc3CC(=O)c3sccc32)CC1 | -2.48% (inactive)
CCn1ccnc1CC1COc2ccccc2O1 (centres undefined) | 1.15% (inactive)
C#CCN(C)CCCOc1ccc(Cl)cc1Cl | 2.76% (inactive)
